# Source: publication PMC5540273 (PLoS ONE, 2017)
# Assays:
# Conditions in all cases: concentration: 1 μM, replicates: in singlicate; n = 1
# PAK1 = test system: PAK1
# PAK2 = test system: PAK2
# PAK3 = test system: PAK3
# PAK4 = test system: PAK4
# PAK6 = test system: PAK6
# PAK7 = test system: PAK7
# PCTK1 = test system: T1, PCTK1
# T1 construct: gene CDK16
# PCTK2 = test system: T2, PCTK2
# T2 construct: gene CDK17
# PCTK3 = test system: T3, PCTK3
# T3 construct: gene CDK18
# PDGFRA = test system: PDGFRA
# 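Also: KINOMEscan kinase panel screen.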
smiles,measurement,setting,value
CCc1nc(-c2cccc(C)c2)c(-c2ccnc(NC(=O)c3ccccc3)c2)s1,%Inh,PAK1,0%
same,%Inh,PAK2,0%
same,%Inh,PAK3,2%
same,%Inh,PAK4,0%
same,%Inh,PAK6,3%
same,%Inh,PAK7,0%
same,%Inh,PCTK1,24%
same,%Inh,PCTK2,7%
same,%Inh,PCTK3,1%
same,%Inh,PDGFRA,0%
CC(C)(C)c1ccc(-n2cnc3c(N)ncnc32)cc1 [SKF-97263],%Inh,PAK1,9%
same,%Inh,PAK2,0%
same,%Inh,PAK3,22%
same,%Inh,PAK4,0%
same,%Inh,PAK6,0%
same,%Inh,PAK7,0%
same,%Inh,PCTK1,0%
same,%Inh,PCTK2,0%
same,%Inh,PCTK3,30%
same,%Inh,PDGFRA,13%
Nc1nc(-c2ccccn2)c(-c2ccnc3ccccc23)s1 [GW548057],%Inh,PAK1,0%
same,%Inh,PAK2,0%
same,%Inh,PAK3,0%
same,%Inh,PAK4,0%
same,%Inh,PAK6,1%
same,%Inh,PAK7,26%
same,%Inh,PCTK1,0%
same,%Inh,PCTK2,18%
same,%Inh,PCTK3,16%
same,%Inh,PDGFRA,1%
COc1ccc(-c2oc3ncnc(N)c3c2-c2ccc(OC)cc2)cc1 [SB-589132],%Inh,PAK1,0%
same,%Inh,PAK2,16%
same,%Inh,PAK3,14%
same,%Inh,PAK4,0%
same,%Inh,PAK6,0%
same,%Inh,PAK7,0%
same,%Inh,PCTK1,0%
same,%Inh,PCTK2,0%
same,%Inh,PCTK3,14%
same,%Inh,PDGFRA,17%
Fc1ccc(Nc2nccc(-c3c(-c4ccc(Cl)cc4)nn4ncccc34)n2)cc1F [GW829058],%Inh,PAK1,21%
same,%Inh,PAK2,24%
same,%Inh,PAK3,15%
same,%Inh,PAK4,27%
same,%Inh,PAK6,34%
same,%Inh,PAK7,14%
same,%Inh,PCTK1,23%
same,%Inh,PCTK2,0%
same,%Inh,PCTK3,13%
same,%Inh,PDGFRA,19%
Nc1nc(-c2cccnc2)c(-c2ccnc3ccccc23)s1 [GW684083],%Inh,PAK1,0%
same,%Inh,PAK2,4%
same,%Inh,PAK3,20%
same,%Inh,PAK4,0%
same,%Inh,PAK6,0%
same,%Inh,PAK7,0%
same,%Inh,PCTK1,0%
same,%Inh,PCTK2,0%
same,%Inh,PCTK3,11%
same,%Inh,PDGFRA,0%
COc1ccc(Nc2nccc(N3CCC(NC(=O)Nc4ccc5c(c4)OCO5)C3)n2)cc1 (centres unmarked) [GSK1379745],%Inh,PAK1,0%
same,%Inh,PAK2,6%
same,%Inh,PAK3,0%
same,%Inh,PAK4,0%
same,%Inh,PAK6,0%
same,%Inh,PAK7,0%
same,%Inh,PCTK1,6%
same,%Inh,PCTK2,17%
same,%Inh,PCTK3,32%
same,%Inh,PDGFRA,0%
C[C@@H]1CCN(C(=O)CO)C[C@@H]1N(C)c1ncnc2[nH]ccc12,%Inh,PAK1,0%
same,%Inh,PAK2,0%
same,%Inh,PAK3,0%
same,%Inh,PAK4,0%
same,%Inh,PAK6,0%
same,%Inh,PAK7,2%
same,%Inh,PCTK1,0%
same,%Inh,PCTK2,0%
same,%Inh,PCTK3,4%
same,%Inh,PDGFRA,0%
